# From publication PMC7862700, “An all-to-all approach to the identification of sequence-specific readers for epigenetic DNA modifications on cytosine”
# What was measured:
# Assay in all cases: DAPPL (digital affinity profiling via proximity ligation, sequencing); 10 mM Tris-HCl pH 7.5, 50 mM NaCl, 1 mM DTT, 4% glycerol, room temperature, 30 min; GST-TFs on glutathione beads, 16-mer random dsDNA library, 0.1% formaldehyde crosslink after washing; high values mean tight binding
# FLI1 = molecular target: T1, FLI1 (Homo sapiens, UniProt Q01543 1-452); conditions: protein: recombinant; tags: N-terminal GST; dsDNA, one strand shown
# T1 sequence: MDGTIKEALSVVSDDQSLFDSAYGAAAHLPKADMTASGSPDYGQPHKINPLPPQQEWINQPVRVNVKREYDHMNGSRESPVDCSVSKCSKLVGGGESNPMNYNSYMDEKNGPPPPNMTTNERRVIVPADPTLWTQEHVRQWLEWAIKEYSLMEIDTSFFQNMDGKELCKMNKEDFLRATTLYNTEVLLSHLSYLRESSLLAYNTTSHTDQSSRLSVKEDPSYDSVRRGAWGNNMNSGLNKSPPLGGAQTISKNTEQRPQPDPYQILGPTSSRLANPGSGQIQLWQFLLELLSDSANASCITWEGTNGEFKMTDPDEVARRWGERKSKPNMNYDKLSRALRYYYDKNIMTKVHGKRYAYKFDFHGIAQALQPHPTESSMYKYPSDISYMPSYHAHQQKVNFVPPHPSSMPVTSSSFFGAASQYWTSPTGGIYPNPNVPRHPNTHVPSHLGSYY
# Procedure, shortened: (§1)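 A tag-only sample was pooled with DNA-barcoded human transcription factors that had been expressed in yeast as GST fusions and captured on glutathione beads. The pools were incubated for 30 min at room temperature with 200 nmole of a random double-stranded 16-mer DNA library in Tris/NaCl/DTT/glycerol buffer, then washed, crosslinked with 0.1% formaldehyde, proximity-ligated (BsaI/T4 ligase, 1 h, 37 °C), PCR-amplified and sequenced on an Illumina NextSeq500. Binding signal is each hexamer's read frequency for a factor divided by its frequency for the tag-only sample.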
# ELK1 = molecular target: T2, ELK1 (Homo sapiens, UniProt P19419 1-428); conditions: protein: recombinant; tags: N-terminal GST; dsDNA, one strand shown
# T2 sequence: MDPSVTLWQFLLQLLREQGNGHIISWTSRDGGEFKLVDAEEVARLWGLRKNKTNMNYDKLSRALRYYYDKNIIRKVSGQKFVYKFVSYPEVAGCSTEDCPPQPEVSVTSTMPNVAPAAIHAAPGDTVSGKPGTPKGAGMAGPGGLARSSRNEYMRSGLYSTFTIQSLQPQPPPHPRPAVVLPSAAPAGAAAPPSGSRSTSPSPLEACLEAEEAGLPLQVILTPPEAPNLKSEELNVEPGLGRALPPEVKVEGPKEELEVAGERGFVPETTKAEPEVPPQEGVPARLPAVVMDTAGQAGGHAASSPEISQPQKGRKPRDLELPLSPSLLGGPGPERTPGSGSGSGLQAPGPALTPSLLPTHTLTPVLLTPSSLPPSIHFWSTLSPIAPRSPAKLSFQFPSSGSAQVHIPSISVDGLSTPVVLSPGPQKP
# Procedure, shortened: as §1
# GABPA = molecular target: T3, GABPA (Homo sapiens, UniProt Q06546 1-454); conditions: protein: recombinant; tags: N-terminal GST; dsDNA, one strand shown
# T3 sequence: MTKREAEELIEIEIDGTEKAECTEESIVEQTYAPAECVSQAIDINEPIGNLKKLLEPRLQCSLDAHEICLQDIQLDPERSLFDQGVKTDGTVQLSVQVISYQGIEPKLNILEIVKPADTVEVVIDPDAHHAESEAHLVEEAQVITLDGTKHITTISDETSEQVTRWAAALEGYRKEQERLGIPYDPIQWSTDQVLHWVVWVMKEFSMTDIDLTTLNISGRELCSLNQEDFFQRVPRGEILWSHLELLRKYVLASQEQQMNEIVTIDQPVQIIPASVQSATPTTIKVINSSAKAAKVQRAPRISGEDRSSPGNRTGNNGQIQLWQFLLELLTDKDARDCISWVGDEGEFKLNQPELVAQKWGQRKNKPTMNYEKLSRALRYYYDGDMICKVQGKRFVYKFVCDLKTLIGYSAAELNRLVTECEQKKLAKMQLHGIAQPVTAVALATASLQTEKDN
# Procedure, shortened: as §1
# ERG = molecular target: T4, ERG (Homo sapiens, UniProt P11308 1-479); conditions: protein: recombinant; tags: N-terminal GST; dsDNA, one strand shown
# T4 sequence: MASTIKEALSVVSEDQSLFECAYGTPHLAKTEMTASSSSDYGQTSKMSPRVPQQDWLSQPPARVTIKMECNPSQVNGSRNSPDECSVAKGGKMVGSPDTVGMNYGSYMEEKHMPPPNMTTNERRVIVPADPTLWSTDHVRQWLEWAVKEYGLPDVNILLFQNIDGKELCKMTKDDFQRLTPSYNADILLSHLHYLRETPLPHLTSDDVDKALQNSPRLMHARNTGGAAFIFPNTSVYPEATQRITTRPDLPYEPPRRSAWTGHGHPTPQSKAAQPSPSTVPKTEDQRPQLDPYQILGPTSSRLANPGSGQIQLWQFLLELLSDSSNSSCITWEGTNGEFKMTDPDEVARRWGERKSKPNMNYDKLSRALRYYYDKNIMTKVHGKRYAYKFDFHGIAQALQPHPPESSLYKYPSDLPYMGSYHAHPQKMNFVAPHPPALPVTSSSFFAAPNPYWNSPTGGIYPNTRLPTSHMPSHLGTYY
# Procedure, shortened: as §1
# ELF1 = ELF1 (Homo sapiens, UniProt P32519 1-619); conditions: protein: recombinant; tags: N-terminal GST; dsDNA, one strand shown
# Procedure, shortened: as §1
# EHF = molecular target: T5, EHF (Homo sapiens, UniProt Q9NZC4 1-300); conditions: protein: recombinant; tags: N-terminal GST; dsDNA, one strand shown
# T5 sequence: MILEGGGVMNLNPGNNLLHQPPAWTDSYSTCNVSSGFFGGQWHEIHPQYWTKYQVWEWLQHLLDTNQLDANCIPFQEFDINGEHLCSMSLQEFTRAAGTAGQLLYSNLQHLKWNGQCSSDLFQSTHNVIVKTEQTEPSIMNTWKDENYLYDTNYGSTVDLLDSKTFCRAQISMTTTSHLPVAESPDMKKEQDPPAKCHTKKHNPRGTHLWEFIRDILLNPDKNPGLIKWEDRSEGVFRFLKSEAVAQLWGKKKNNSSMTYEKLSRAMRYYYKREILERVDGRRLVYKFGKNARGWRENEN
# Procedure, shortened: as §1
# SPI1 = SPI1 (Homo sapiens, UniProt P17947 1-270); conditions: protein: recombinant; tags: N-terminal GST; dsDNA, one strand shown
# Procedure, shortened: as §1
# SPIB = SPIB (Homo sapiens, UniProt Q01892 1-262); conditions: protein: recombinant; tags: N-terminal GST; dsDNA, one strand shown
# Procedure, shortened: as §1
# ELK3 = molecular target: T6, ELK3 (Homo sapiens, UniProt P41970 1-407); conditions: protein: recombinant; tags: N-terminal GST; dsDNA, one strand shown
# T6 sequence: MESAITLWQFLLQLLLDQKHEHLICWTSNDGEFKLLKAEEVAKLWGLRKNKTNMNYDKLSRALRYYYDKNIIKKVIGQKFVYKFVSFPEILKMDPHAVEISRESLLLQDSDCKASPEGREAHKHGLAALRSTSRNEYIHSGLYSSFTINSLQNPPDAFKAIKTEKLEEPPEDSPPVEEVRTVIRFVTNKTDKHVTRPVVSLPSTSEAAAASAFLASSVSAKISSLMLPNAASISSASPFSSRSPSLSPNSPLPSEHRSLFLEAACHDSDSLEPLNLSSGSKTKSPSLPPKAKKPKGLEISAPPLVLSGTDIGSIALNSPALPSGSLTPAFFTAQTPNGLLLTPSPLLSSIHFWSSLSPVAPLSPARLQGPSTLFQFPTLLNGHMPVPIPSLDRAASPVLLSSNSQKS
# Procedure, shortened: as §1
# FEV = molecular target: T7, FEV (Homo sapiens, UniProt Q99581 1-238); conditions: protein: recombinant; tags: N-terminal GST; dsDNA, one strand shown
# T7 sequence: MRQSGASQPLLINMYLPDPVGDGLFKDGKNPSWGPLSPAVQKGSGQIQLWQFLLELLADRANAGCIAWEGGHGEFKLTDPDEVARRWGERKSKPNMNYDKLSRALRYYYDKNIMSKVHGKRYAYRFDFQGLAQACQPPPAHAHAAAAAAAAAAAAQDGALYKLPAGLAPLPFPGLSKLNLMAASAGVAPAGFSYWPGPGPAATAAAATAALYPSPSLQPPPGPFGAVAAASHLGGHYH
# Procedure, shortened: as §1
# ETV5 = ETV5 (Homo sapiens, UniProt P41161 1-510); conditions: protein: recombinant; tags: N-terminal GST; dsDNA, one strand shown
# Procedure, shortened: as §1
# HSF1 = HSF1 (Homo sapiens, UniProt Q00613 1-529); conditions: protein: recombinant; tags: N-terminal GST; chain copies: 3; dsDNA, one strand shown
# Procedure, shortened: as §1
# SPIC = molecular target: T8, SPIC (Homo sapiens, UniProt Q8N5J4 1-248); conditions: protein: recombinant; tags: N-terminal GST; dsDNA, one strand shown
# T8 sequence: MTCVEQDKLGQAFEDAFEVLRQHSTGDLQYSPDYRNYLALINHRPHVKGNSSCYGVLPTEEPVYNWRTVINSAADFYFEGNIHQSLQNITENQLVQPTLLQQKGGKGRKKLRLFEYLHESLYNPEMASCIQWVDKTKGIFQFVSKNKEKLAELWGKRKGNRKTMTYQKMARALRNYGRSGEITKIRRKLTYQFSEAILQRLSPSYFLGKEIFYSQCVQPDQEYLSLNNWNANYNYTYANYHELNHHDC
# Procedure, shortened: as §1
# ELF4 = ELF4 (Homo sapiens, UniProt Q99607 1-663); conditions: protein: recombinant; tags: N-terminal GST; dsDNA, one strand shown
# Procedure, shortened: as §1
# ELK4 = molecular target: T9, ELK4 (Homo sapiens, UniProt P28324-2 1-405); conditions: protein: recombinant; tags: N-terminal GST; dsDNA, one strand shown
# T9 sequence: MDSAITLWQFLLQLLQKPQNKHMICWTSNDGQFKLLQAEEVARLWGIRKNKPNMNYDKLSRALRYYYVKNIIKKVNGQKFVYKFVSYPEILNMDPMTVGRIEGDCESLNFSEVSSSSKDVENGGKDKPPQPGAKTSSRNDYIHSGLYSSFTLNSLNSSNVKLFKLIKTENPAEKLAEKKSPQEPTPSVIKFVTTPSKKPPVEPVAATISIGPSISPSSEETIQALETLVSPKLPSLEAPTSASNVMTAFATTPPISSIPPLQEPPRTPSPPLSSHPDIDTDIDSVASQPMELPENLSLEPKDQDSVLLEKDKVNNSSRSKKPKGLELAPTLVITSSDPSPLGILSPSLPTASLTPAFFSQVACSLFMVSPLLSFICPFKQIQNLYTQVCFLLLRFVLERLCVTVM
# Procedure, shortened: as §1
# ETV2 = molecular target: T10, ETV2 (Homo sapiens, UniProt O00321 1-342); conditions: protein: recombinant; tags: N-terminal GST; dsDNA, one strand shown
# T10 sequence: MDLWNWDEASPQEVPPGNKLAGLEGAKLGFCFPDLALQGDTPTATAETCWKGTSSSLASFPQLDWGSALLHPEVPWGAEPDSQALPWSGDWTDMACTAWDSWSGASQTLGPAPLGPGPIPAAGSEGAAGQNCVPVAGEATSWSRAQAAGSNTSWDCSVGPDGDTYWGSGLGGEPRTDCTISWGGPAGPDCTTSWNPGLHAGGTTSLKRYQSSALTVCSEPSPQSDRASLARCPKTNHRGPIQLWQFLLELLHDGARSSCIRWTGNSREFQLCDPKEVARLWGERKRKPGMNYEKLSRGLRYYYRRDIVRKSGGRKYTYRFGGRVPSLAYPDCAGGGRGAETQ
# Procedure, shortened: as §1
# ELF3 = molecular target: T11, ELF3 (Homo sapiens, UniProt P78545 1-371); conditions: protein: recombinant; tags: N-terminal GST; dsDNA, one strand shown
# T11 sequence: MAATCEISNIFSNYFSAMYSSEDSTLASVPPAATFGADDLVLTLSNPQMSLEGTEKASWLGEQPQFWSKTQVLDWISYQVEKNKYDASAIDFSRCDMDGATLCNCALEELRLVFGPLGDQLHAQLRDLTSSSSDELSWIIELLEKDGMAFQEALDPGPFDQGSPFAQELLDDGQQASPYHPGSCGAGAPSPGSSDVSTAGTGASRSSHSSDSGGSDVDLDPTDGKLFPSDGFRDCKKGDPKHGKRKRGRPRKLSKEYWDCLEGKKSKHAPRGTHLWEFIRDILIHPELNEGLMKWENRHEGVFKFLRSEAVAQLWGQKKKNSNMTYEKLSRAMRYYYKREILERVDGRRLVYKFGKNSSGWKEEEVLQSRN
# Procedure, shortened: as §1
# CRX = CRX (Homo sapiens, UniProt O43186 1-299); conditions: protein: recombinant; tags: N-terminal GST; dsDNA, one strand shown
# Procedure, shortened: as §1
# ETV1 = ETV1 (Homo sapiens, UniProt P50549 1-477); conditions: protein: recombinant; tags: N-terminal GST; dsDNA, one strand shown
# Procedure, shortened: as §1
# Chain of CRX (O43186 whole entry): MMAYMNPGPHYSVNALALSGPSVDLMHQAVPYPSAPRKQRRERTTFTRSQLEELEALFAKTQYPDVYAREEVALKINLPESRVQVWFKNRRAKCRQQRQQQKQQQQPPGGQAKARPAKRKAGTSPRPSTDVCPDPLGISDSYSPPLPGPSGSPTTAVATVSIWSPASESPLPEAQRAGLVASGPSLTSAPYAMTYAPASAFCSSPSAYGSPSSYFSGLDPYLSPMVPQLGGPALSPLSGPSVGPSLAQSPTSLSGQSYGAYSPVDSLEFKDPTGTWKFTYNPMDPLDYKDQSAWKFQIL
# Chain of ETV1 (P50549 whole entry): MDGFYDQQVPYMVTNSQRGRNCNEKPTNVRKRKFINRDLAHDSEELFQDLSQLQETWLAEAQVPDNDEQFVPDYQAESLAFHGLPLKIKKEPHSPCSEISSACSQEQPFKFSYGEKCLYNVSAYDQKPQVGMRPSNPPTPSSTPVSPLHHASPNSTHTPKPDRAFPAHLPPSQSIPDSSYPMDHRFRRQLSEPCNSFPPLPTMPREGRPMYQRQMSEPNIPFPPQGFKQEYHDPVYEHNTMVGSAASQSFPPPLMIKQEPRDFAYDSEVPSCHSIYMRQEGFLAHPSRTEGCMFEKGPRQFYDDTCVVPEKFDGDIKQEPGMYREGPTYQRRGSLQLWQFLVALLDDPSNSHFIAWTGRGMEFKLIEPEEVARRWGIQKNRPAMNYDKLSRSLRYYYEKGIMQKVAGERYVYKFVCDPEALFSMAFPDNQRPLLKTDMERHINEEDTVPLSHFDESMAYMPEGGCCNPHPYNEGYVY
# Chain of ELF1 (P32519 whole entry): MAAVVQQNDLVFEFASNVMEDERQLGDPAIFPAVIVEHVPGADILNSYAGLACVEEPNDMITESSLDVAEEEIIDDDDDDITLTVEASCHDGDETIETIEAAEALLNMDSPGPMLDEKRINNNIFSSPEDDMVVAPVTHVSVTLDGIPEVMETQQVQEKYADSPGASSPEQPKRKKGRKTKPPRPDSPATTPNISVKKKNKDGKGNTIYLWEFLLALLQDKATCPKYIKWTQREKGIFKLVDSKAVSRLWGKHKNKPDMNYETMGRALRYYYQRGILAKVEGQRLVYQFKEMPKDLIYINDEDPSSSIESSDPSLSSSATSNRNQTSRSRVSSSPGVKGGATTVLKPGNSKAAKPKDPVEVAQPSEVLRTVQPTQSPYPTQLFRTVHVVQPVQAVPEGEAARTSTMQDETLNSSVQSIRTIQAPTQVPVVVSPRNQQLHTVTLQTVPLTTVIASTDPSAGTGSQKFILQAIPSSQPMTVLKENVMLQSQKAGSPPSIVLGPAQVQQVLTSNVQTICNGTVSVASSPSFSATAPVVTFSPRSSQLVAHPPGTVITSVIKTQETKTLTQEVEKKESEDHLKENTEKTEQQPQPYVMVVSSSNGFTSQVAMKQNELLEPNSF
# Chain of SPIB (Q01892 whole entry): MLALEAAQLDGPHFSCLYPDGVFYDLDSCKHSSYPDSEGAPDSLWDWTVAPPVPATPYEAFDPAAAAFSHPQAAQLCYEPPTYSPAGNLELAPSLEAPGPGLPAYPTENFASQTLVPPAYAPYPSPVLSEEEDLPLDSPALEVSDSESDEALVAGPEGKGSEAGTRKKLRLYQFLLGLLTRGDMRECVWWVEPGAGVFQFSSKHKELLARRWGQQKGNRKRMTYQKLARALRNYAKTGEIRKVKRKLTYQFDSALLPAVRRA
# Chain of HSF1 (Q00613 whole entry): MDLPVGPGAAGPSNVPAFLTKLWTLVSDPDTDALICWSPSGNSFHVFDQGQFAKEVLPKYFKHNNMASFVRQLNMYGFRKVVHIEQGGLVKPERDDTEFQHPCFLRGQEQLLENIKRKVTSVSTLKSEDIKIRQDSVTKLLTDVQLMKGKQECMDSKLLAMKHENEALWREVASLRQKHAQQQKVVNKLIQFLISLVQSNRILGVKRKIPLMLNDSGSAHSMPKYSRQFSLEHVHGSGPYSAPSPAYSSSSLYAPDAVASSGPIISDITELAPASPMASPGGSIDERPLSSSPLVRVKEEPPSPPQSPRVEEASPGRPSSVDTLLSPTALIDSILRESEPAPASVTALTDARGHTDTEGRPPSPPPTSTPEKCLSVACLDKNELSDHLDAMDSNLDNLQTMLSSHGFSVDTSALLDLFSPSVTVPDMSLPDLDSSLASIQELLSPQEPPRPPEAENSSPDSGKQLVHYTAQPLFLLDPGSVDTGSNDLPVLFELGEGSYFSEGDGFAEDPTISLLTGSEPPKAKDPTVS
# Chain of ETV5 (P41161 whole entry): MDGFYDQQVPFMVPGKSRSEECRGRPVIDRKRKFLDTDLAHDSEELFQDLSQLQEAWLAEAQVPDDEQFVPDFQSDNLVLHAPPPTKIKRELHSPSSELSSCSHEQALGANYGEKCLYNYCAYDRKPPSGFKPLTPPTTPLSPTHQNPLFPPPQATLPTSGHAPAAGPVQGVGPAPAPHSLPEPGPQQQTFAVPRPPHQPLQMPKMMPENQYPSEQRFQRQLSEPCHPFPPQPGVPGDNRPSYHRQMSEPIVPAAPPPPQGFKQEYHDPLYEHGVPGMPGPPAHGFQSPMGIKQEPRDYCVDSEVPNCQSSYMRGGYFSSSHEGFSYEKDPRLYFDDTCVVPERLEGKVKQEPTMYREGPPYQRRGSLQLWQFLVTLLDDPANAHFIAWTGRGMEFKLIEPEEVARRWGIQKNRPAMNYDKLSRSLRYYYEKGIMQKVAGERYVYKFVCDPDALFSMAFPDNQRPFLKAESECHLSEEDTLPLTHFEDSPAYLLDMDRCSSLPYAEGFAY
# Chain of ELF4 (Q99607 whole entry): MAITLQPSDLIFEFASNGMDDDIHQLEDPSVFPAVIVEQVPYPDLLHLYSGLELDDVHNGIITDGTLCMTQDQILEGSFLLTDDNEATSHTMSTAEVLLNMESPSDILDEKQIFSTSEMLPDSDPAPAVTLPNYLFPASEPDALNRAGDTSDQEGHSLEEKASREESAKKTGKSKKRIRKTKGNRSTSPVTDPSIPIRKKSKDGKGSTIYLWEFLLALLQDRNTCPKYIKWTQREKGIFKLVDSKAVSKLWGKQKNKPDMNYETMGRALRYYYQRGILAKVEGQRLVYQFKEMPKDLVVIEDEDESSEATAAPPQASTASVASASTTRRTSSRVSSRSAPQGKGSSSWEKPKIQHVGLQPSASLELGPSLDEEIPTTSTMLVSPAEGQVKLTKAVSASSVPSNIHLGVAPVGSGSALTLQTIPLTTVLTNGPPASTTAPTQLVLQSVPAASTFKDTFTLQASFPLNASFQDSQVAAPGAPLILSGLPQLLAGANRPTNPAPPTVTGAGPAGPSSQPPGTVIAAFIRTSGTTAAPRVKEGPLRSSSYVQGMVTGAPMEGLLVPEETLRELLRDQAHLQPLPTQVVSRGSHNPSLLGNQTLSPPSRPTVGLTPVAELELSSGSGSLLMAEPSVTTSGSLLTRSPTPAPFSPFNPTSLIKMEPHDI
sequence,measurement,setting,value
TTCGCA,binding signal,FLI1,"1.23 fold enrichment (6-mer frequency, TF over GST control)"
same,binding signal,ELK1,"1.36 fold enrichment (6-mer frequency, TF over GST control)"
same,binding signal,GABPA,"1.33 fold enrichment (6-mer frequency, TF over GST control)"
same,binding signal,ERG,"1.29 fold enrichment (6-mer frequency, TF over GST control)"
same,binding signal,ELF1,"1.27 fold enrichment (6-mer frequency, TF over GST control)"
same,binding signal,EHF,"1.34 fold enrichment (6-mer frequency, TF over GST control)"
same,binding signal,SPI1,"1.32 fold enrichment (6-mer frequency, TF over GST control)"
same,binding signal,SPIB,"1.46 fold enrichment (6-mer frequency, TF over GST control)"
same,binding signal,ELK3,"1.25 fold enrichment (6-mer frequency, TF over GST control)"
same,binding signal,FEV,"1.4 fold enrichment (6-mer frequency, TF over GST control)"
same,binding signal,ETV5,"1.15 fold enrichment (6-mer frequency, TF over GST control)"
same,binding signal,HSF1,"1.31 fold enrichment (6-mer frequency, TF over GST control)"
same,binding signal,SPIC,"1.32 fold enrichment (6-mer frequency, TF over GST control)"
same,binding signal,ELF4,"1.26 fold enrichment (6-mer frequency, TF over GST control)"
same,binding signal,ELK4,"1.2 fold enrichment (6-mer frequency, TF over GST control)"
same,binding signal,ETV2,"1.34 fold enrichment (6-mer frequency, TF over GST control)"
same,binding signal,ELF3,"1.11 fold enrichment (6-mer frequency, TF over GST control)"
same,binding signal,CRX,"1.28 fold enrichment (6-mer frequency, TF over GST control)"
same,binding signal,ETV1,"1.32 fold enrichment (6-mer frequency, TF over GST control)"
